T1: TOM1L1 1-150 VHS (domain begin residue: 1, domain end residue: 150), O75674
T1 chain: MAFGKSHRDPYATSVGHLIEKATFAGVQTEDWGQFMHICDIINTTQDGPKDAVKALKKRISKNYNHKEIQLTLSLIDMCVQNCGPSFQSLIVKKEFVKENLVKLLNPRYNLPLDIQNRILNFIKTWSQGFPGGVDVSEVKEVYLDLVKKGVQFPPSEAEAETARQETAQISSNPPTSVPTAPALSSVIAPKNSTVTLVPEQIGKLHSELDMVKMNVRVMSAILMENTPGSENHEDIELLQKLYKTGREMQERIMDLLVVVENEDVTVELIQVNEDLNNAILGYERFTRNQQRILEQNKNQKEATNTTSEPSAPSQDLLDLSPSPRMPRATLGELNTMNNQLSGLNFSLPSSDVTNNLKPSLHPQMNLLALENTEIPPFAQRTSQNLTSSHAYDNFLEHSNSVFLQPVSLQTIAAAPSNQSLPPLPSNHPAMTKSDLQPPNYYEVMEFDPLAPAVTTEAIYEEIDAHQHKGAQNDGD

T2: TSG101 1-145 UEV (domain begin residue: 1, domain end residue: 145), Q99816
T2 chain: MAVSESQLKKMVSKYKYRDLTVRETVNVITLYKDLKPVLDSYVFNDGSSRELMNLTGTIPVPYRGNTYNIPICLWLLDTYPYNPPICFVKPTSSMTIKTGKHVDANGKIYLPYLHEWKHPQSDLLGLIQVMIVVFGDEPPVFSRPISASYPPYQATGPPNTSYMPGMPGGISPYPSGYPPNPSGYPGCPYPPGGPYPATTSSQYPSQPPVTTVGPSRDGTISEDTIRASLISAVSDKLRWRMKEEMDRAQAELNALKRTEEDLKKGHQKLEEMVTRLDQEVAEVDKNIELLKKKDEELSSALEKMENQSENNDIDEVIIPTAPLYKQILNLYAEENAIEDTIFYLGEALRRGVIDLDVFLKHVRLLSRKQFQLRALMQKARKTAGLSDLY

T3: TOM1L2 1-153 VHS (domain begin residue: 1, domain end residue: 153), Q6ZVM7
T3 chain: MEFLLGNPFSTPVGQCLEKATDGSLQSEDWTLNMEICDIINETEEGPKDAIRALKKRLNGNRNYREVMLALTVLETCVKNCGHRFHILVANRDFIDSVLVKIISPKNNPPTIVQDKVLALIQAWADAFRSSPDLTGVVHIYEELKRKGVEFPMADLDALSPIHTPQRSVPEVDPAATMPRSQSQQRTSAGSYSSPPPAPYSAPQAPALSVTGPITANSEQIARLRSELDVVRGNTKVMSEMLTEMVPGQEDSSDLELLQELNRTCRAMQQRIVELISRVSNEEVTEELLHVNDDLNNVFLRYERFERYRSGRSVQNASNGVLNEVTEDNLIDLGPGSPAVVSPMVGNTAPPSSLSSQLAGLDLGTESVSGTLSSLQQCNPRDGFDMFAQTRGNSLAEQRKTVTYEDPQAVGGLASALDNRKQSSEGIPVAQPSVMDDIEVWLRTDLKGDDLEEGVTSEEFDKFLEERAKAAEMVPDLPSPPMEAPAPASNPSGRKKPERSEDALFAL

T4: TRIM11 268-461 SPRY (domain begin residue: 268, domain end residue: 461), Q96F44
T4 chain: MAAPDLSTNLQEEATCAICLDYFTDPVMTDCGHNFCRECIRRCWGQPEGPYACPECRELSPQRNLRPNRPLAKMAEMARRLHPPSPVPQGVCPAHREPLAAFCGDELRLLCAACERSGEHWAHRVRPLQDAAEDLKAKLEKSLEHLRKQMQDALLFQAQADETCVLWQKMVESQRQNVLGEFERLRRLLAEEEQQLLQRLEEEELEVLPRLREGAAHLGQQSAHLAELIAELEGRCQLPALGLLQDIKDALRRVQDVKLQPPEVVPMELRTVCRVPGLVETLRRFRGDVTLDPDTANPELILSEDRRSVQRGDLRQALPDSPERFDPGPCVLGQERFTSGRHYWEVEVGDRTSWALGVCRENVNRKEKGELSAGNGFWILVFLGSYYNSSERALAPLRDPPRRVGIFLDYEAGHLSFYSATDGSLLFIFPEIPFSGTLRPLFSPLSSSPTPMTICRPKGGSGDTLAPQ

T5: TRIM10 292-481 SPRY (domain begin residue: 292, domain end residue: 481), Q9UDY6
T5 chain: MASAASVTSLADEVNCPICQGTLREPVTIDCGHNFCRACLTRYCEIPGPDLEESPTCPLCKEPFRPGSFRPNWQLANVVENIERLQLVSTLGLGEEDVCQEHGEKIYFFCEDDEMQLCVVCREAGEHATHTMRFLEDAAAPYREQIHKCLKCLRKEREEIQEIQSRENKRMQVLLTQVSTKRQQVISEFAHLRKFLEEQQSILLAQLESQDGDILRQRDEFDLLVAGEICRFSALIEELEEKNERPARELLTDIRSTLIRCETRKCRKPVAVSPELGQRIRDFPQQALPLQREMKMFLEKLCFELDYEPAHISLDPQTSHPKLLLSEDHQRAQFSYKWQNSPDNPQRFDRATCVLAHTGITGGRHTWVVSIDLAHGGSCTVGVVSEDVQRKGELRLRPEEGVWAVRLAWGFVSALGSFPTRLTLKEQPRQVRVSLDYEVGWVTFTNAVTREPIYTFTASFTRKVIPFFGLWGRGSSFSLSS


Each binder was assayed against TRIM25 439-630 SPRY (domain begin residue: 439, domain end residue: 630), Q14258 (assay: phage ELISA signal ratio (GST-PRM binding over GST background); higher = stronger binding of peptide-phage to the PRM).
TRIM25 439-630 SPRY (domain begin residue: 439, domain end residue: 630), Q14258, sequence (Q14258 whole entry, the tested form may be a part): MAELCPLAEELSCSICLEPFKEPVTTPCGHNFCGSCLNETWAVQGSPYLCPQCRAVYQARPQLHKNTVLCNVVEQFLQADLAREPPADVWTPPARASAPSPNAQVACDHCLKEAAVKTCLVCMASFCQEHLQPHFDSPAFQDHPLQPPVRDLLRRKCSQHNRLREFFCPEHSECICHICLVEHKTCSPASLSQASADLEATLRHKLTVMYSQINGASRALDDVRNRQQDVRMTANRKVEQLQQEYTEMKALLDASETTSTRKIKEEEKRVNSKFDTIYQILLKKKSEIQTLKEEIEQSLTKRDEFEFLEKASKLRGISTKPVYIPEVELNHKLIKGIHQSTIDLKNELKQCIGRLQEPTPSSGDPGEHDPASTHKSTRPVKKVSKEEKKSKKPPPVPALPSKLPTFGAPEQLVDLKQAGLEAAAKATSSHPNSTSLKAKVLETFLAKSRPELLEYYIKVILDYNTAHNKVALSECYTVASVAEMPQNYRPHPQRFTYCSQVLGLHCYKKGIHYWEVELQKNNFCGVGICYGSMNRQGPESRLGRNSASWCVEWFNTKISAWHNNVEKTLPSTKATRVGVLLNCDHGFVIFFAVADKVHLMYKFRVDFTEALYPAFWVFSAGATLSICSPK
Procedure, shortened: (§1)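 Each value is the phage ELISA signal on the glutathione S-transferase (GST)-domain fusion divided by the signal on GST alone. Human peptide recognition domains were expressed in 96-well plates, fused to the C-terminus of GST, and selected against an M13 phage library carrying randomized, cysteine-free, glycine-flanked hexadecapeptides on the gene-8 major coat protein. After five selection rounds, approximately 48 individual clones from rounds 4 and 5 were tested by phage ELISA, and positive clones were sequenced.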

Binder | phage ELISA signal ratio
VVGDGMAFERWFQDFE | 14.5
TVFWDGMYDWPVEMDI | 21
WDDGFMEYGALPHEQM | 12.3
MPDGWWDQYSWEHIAE | 15.7
MDWYDMYGTTWDMIPG | 10.7

Target: T1, TOM1L1 1-150 VHS (domain begin residue: …
Assay: as above
Procedure, shortened: as §1

Binder | phage ELISA signal ratio
DMLDWSWTEEVELWFQ | 24.5
DDHLWHPSFKWWDEYV | 15.8
WDEEDDHWWEHFFWFQ | 12.6
ADGWGWYENWVWPASM | 4.28
QHDWAPSYLWWDEWTM | 20.5

Target: T2, TSG101 1-145 UEV (domain begin residue: …
Assay: as above
Procedure, shortened: as §1

Binder | phage ELISA signal ratio
YLWFSPAPSAPIWQWV | 5.56
FPYNPHWDMLQQETTV | 3.09

Target: T3, TOM1L2 1-153 VHS (domain begin residue: …
Assay: as above
Procedure, shortened: as §1

Binder | phage ELISA signal ratio
TEMWTPAQQALWAYIT | 8.79
DRKLSQQELALWAYII | 27.7
KWNDDDWWTYFVSQVE | 20.3
LPPHWFDEMYSITAMY | 7.51
GLASYFADNYHLIFSE | 22.4
YQDWDWDPEMKRMVVS | 4.04

Target: T4, TRIM11 268-461 SPRY (domain begin …
Assay: as above
Procedure, shortened: as §1

Binder | phage ELISA signal ratio
PFTYYSSEMYPWYIFG | 11.1
WYEDGWWTPHRMEQTR | 30
QFFLFQSAPSWVLQPI | 13.8
QVFWYPQAEEWPWFLD | 34.5
ELTTFHFYKEAPVWVI | 31.5
TGNVFQFMDPPQWLTH | 29.9
KVNTFHFMDPPDWLTH | 14.3
VGTFMFGEMPSWVVST | 19.6

Each binder was assayed against TRIM30 281-496 SPRY (domain begin residue: 281, domain end residue: 496) in the same assay as above.
Procedure, shortened: as §1

Binder | phage ELISA signal ratio
WDWQTDYGYWEDFVPV | 4.08

Target: T5, TRIM10 292-481 SPRY (domain begin …
Assay: as above
Procedure, shortened: as §1

Binder | phage ELISA signal ratio
WEDGWLIPNAQDFQGM | 3.64

What follows are binders tested against TOM1 1-153 VHS (domain begin residue: 1, domain end residue: 153), O60784 in the same assay as above.
TOM1 1-153 VHS (domain begin residue: 1, domain end residue: 153), O60784, sequence (O60784 whole entry): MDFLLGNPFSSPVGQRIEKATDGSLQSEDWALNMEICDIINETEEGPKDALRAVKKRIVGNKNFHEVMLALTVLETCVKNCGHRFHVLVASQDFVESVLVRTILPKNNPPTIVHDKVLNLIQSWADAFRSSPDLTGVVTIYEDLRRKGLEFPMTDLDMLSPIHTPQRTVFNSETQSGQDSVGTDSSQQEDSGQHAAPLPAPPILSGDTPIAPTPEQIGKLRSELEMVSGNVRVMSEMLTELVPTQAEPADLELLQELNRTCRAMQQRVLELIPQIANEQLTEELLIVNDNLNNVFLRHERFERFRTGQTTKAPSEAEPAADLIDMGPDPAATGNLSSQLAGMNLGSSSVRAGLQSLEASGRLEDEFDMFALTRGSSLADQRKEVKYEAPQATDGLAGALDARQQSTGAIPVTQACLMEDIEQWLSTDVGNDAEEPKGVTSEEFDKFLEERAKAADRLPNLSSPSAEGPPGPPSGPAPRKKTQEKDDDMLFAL
Procedure, shortened: as §1

Binder | phage ELISA signal ratio
PWWLEYEMPITRESPV | 4.45
